Experimental data reported in paper PMC9911399, “Two distinct binding modes provide the RNA-binding protein RbFox with extraordinary sequence specificity”.
Numbering of substitutions follows the chain as printed; changes in the protein carry UniProt numbers. Over roughly 16,000 sequences, “ka relative to ugcaugu” has its median near 0.096; the highest 2% begin near 0.35. The sample as a whole holds a higher share of the highest values than the screen did.

T1: RBFOX1 RRM RbFoxmut (Fox-RRM*) (Homo sapiens, UniProt Q9NWB1 109-208, R118D;E147R;N151S;E152T)
T1 sequence: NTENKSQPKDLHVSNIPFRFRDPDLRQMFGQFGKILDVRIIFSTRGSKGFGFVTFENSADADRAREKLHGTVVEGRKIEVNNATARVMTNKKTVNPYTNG

B1: CUACGGU (DNA:RNA)
RNA: GGGAGACCGGAAUUCAGAUUGUCCCUACGGUUUAAAUCCCGUCGUAGCCACCA
DNA 1: CAATCTGAATTCCGGTCTCCC
DNA 2: TGGTGGCTACGACGGGATT
B2: CUCUAUU (DNA:RNA)
RNA: B1 RNA with A27C, C28U, G29A, G30U
DNA 1: CAATCTGAATTCCGGTCTCCC
DNA 2: TGGTGGCTACGACGGGATT
B3: UGCCUAC (DNA:RNA)
RNA: B1 RNA with C25U, U26G, A27C, G29U, G30A, U31C
DNA 1: CAATCTGAATTCCGGTCTCCC
DNA 2: TGGTGGCTACGACGGGATT
B4: GGCUUCC (DNA:RNA)
RNA: GGGAGACCGGAAUUCAGAUUGUCCGGCUUCCUUAAAUCCCGUCGUAGCCACCA
DNA 1: CAATCTGAATTCCGGTCTCCC
DNA 2: TGGTGGCTACGACGGGATT
B5: AAAUCUA (DNA:RNA)
RNA: B1 RNA with C25A, U26A, C28U, G29C, G30U, U31A
DNA 1: CAATCTGAATTCCGGTCTCCC
DNA 2: TGGTGGCTACGACGGGATT
B6: ACCACCC (DNA:RNA)
RNA: B4 RNA with G25A, G26C, U28A, U29C
DNA 1: CAATCTGAATTCCGGTCTCCC
DNA 2: TGGTGGCTACGACGGGATT
B7: UCUGUUU (DNA:RNA)
RNA: B1 RNA with C25U, U26C, A27U, C28G, G29U, G30U
DNA 1: CAATCTGAATTCCGGTCTCCC
DNA 2: TGGTGGCTACGACGGGATT
B8: CGUCGUG (DNA:RNA)
RNA: B1 RNA with U26G, A27U, G30U, U31G
DNA 1: CAATCTGAATTCCGGTCTCCC
DNA 2: TGGTGGCTACGACGGGATT
B9: CUGCACC (DNA:RNA)
RNA: B1 RNA with A27G, G29A, G30C, U31C
DNA 1: CAATCTGAATTCCGGTCTCCC
DNA 2: TGGTGGCTACGACGGGATT
B10: UGCACGA (DNA:RNA)
RNA: B4 RNA with G25U, U28A, U29C, C30G, C31A
DNA 1: CAATCTGAATTCCGGTCTCCC
DNA 2: TGGTGGCTACGACGGGATT
B11: UGCACGU (DNA:RNA)
RNA: B1 RNA with C25U, U26G, A27C, C28A, G29C
DNA 1: CAATCTGAATTCCGGTCTCCC
DNA 2: TGGTGGCTACGACGGGATT
B12: CCUGCAC (DNA:RNA)
RNA: B1 RNA with U26C, A27U, C28G, G29C, G30A, U31C
DNA 1: CAATCTGAATTCCGGTCTCCC
DNA 2: TGGTGGCTACGACGGGATT
B13: CUGCACG (DNA:RNA)
RNA: B1 RNA with A27G, G29A, G30C, U31G
DNA 1: CAATCTGAATTCCGGTCTCCC
DNA 2: TGGTGGCTACGACGGGATT
B14: UGCACGG (DNA:RNA)
RNA: B4 RNA with G25U, U28A, U29C, C30G, C31G
DNA 1: CAATCTGAATTCCGGTCTCCC
DNA 2: TGGTGGCTACGACGGGATT
B15: UGCCACG (DNA:RNA)
RNA: B4 RNA with G25U, U28C, U29A, C31G
DNA 1: CAATCTGAATTCCGGTCTCCC
DNA 2: TGGTGGCTACGACGGGATT
B16: UGCACCA (DNA:RNA)
RNA: B4 RNA with G25U, U28A, U29C, C31A
DNA 1: CAATCTGAATTCCGGTCTCCC
DNA 2: TGGTGGCTACGACGGGATT
B17: UGCACCG (DNA:RNA)
RNA: B4 RNA with G25U, U28A, U29C, C31G
DNA 1: CAATCTGAATTCCGGTCTCCC
DNA 2: TGGTGGCTACGACGGGATT
B18: GUCUGGU (DNA:RNA)
RNA: B1 RNA with C25G, A27C, C28U
DNA 1: CAATCTGAATTCCGGTCTCCC
DNA 2: TGGTGGCTACGACGGGATT
B19: AAACGGC (DNA:RNA)
RNA: B1 RNA with C25A, U26A, U31C
DNA 1: CAATCTGAATTCCGGTCTCCC
DNA 2: TGGTGGCTACGACGGGATT
B20: UCAUAGC (DNA:RNA)
RNA: B1 RNA with C25U, U26C, C28U, G29A, U31C
DNA 1: CAATCTGAATTCCGGTCTCCC
DNA 2: TGGTGGCTACGACGGGATT
B21: ACGGCGA (DNA:RNA)
RNA: B1 RNA with C25A, U26C, A27G, C28G, G29C, U31A
DNA 1: CAATCTGAATTCCGGTCTCCC
DNA 2: TGGTGGCTACGACGGGATT
B22: CUUUAUC (DNA:RNA)
RNA: B1 RNA with A27U, C28U, G29A, G30U, U31C
DNA 1: CAATCTGAATTCCGGTCTCCC
DNA 2: TGGTGGCTACGACGGGATT
B23: AAGCCUG (DNA:RNA)
RNA: B1 RNA with C25A, U26A, A27G, G29C, G30U, U31G
DNA 1: CAATCTGAATTCCGGTCTCCC
DNA 2: TGGTGGCTACGACGGGATT
B24: CAGGCUA (DNA:RNA)
RNA: B1 RNA with U26A, A27G, C28G, G29C, G30U, U31A
DNA 1: CAATCTGAATTCCGGTCTCCC
DNA 2: TGGTGGCTACGACGGGATT
B25: ACACAAA (DNA:RNA)
RNA: B1 RNA with C25A, U26C, G29A, G30A, U31A
DNA 1: CAATCTGAATTCCGGTCTCCC
DNA 2: TGGTGGCTACGACGGGATT
B26: GGUUCUG (DNA:RNA)
RNA: B4 RNA with C27U, U29C, C30U, C31G
DNA 1: CAATCTGAATTCCGGTCTCCC
DNA 2: TGGTGGCTACGACGGGATT
B27: UGGCGUG (DNA:RNA)
RNA: B1 RNA with C25U, U26G, A27G, G30U, U31G
DNA 1: CAATCTGAATTCCGGTCTCCC
DNA 2: TGGTGGCTACGACGGGATT
B28: ACCAGCA (DNA:RNA)
RNA: B4 RNA with G25A, G26C, U28A, U29G, C31A
DNA 1: CAATCTGAATTCCGGTCTCCC
DNA 2: TGGTGGCTACGACGGGATT
B29: AGCCAGC (DNA:RNA)
RNA: B4 RNA with G25A, U28C, U29A, C30G
DNA 1: CAATCTGAATTCCGGTCTCCC
DNA 2: TGGTGGCTACGACGGGATT
B30: AGCAUAA (DNA:RNA)
RNA: B4 RNA with G25A, U28A, C30A, C31A
DNA 1: CAATCTGAATTCCGGTCTCCC
DNA 2: TGGTGGCTACGACGGGATT
B31: AUGCUUG (DNA:RNA)
RNA: B1 RNA with C25A, A27G, G29U, G30U, U31G
DNA 1: CAATCTGAATTCCGGTCTCCC
DNA 2: TGGTGGCTACGACGGGATT
B32: AGCCUGC (DNA:RNA)
RNA: B4 RNA with G25A, U28C, C30G
DNA 1: CAATCTGAATTCCGGTCTCCC
DNA 2: TGGTGGCTACGACGGGATT
B33: ACCAUGC (DNA:RNA)
RNA: B4 RNA with G25A, G26C, U28A, C30G
DNA 1: CAATCTGAATTCCGGTCTCCC
DNA 2: TGGTGGCTACGACGGGATT
B34: CAGCAUC (DNA:RNA)
RNA: B1 RNA with U26A, A27G, G29A, G30U, U31C
DNA 1: CAATCTGAATTCCGGTCTCCC
DNA 2: TGGTGGCTACGACGGGATT
B35: CAGCAUG (DNA:RNA)
RNA: B1 RNA with U26A, A27G, G29A, G30U, U31G
DNA 1: CAATCTGAATTCCGGTCTCCC
DNA 2: TGGTGGCTACGACGGGATT
B36: AGCAUGA (DNA:RNA)
RNA: B4 RNA with G25A, U28A, C30G, C31A
DNA 1: CAATCTGAATTCCGGTCTCCC
DNA 2: TGGTGGCTACGACGGGATT
B37: AUGCUGC (DNA:RNA)
RNA: B1 RNA with C25A, A27G, G29U, U31C
DNA 1: CAATCTGAATTCCGGTCTCCC
DNA 2: TGGTGGCTACGACGGGATT
B38: AGCAUGC (DNA:RNA)
RNA: B4 RNA with G25A, U28A, C30G
DNA 1: CAATCTGAATTCCGGTCTCCC
DNA 2: TGGTGGCTACGACGGGATT
B39: CAGCAUA (DNA:RNA)
RNA: B1 RNA with U26A, A27G, G29A, G30U, U31A
DNA 1: CAATCTGAATTCCGGTCTCCC
DNA 2: TGGTGGCTACGACGGGATT

Biological target: T1, RBFOX1 RRM RbFoxmut (Fox-RRM*)
Experiment: EMSA; HiTS-Eq, 1 nM pool, 10 min; buffer printed only for the single-RNA assays: 10 mM Tris pH 7.5, 150 mM NaCl, 3.4 mM EDTA, 0.001% NP-40, 30 C
Conditions: tags: His6 N-terminal (pET28a); label: 5' 32P
In short: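 Purified RbFox RRM, wild type or mutant, was incubated for 10 min in 50 µL with 1 nM of a 5′-radiolabelled RNA pool carrying 7 randomized nucleotides, whose flanks were annealed to DNA oligonucleotides, over a series of increasing protein concentrations. Unbound RNA was resolved on 8% native PAGE, cut out, reverse-transcribed, barcoded by PCR and sequenced on an Illumina HiSeq 2500. Relative association constants were derived from changes in read counts for each RNA species versus the control reaction and normalised to the cognate motif.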

Row | Binder | binding signal
1 | B1 | 0.0878 KA relative to UGCAUGU
2 | B2 | 0.107 KA relative to UGCAUGU
3 | B3 | 0.105 KA relative to UGCAUGU
4 | B4 | 0.142 KA relative to UGCAUGU
5 | B5 | 0.088 KA relative to UGCAUGU
6 | B6 | 0.0531 KA relative to UGCAUGU
7 | B7 | 0.0825 KA relative to UGCAUGU
8 | B8 | 0.156 KA relative to UGCAUGU
9 | B9 | 0.141 KA relative to UGCAUGU
10 | B10 | 0.368 KA relative to UGCAUGU
11 | B11 | 0.362 KA relative to UGCAUGU
12 | B12 | 0.09 KA relative to UGCAUGU
13 | B13 | 0.626 KA relative to UGCAUGU
14 | B14 | 0.308 KA relative to UGCAUGU
15 | B15 | 0.158 KA relative to UGCAUGU
16 | B16 | 0.158 KA relative to UGCAUGU
17 | B17 | 0.223 KA relative to UGCAUGU
18 | B18 | 0.192 KA relative to UGCAUGU
19 | B19 | 0.085 KA relative to UGCAUGU
20 | B20 | 0.116 KA relative to UGCAUGU

Row | Binder | binding signal
21 | B21 | 0.1 KA relative to UGCAUGU
22 | B22 | 0.0598 KA relative to UGCAUGU
23 | B23 | 0.0848 KA relative to UGCAUGU
24 | B24 | 0.0916 KA relative to UGCAUGU
25 | B25 | 0.0812 KA relative to UGCAUGU
26 | B26 | 0.208 KA relative to UGCAUGU
27 | B27 | 0.321 KA relative to UGCAUGU
28 | B28 | 0.121 KA relative to UGCAUGU
29 | B29 | 0.0776 KA relative to UGCAUGU
30 | B30 | 0.0973 KA relative to UGCAUGU
31 | B31 | 0.361 KA relative to UGCAUGU
32 | B32 | 0.0804 KA relative to UGCAUGU
33 | B33 | 0.0949 KA relative to UGCAUGU
34 | B34 | 0.307 KA relative to UGCAUGU
35 | B35 | 0.965 KA relative to UGCAUGU
36 | B36 | 0.524 KA relative to UGCAUGU
37 | B37 | 0.126 KA relative to UGCAUGU
38 | B38 | 0.495 KA relative to UGCAUGU
39 | B39 | 0.137 KA relative to UGCAUGU
